Hits are enriched below; roughly 6.8% of the tested compounds scored in any of these assays.
SW480 rerep: DNA re-replication induction in SW480 cells | SW480 DNA re-replication, Hoechst DNA content imaging, 48 h | Potency, µM (doses to about 46.1 µM), for the others: at the highest dose re-replication activation, actives largely listed as activators | 1.8% of 340,000 active | AID 624297; also: % of control where 0% means no effect; nearly all actives have a fitted effect of over 55% in size
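Image-based DNA-content assay: after two days of treatment, nuclei were labelled with the DNA dye Hoechst and imaged, and hits were compounds raising the count of nuclei showing high fluorescence intensity.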
KB-V1 MDR tox: kills drug-selected multidrug resistant KB-V1 cells; Potency, µM (titrated, usually from 46.1 µM), actives largely listed as cytotoxic; KB-V1 MDR cells viability, CellTiter-Glo, 72 h; 3.4% of 400,000 active; AID 1347076; also: % is scaled to controls: 0 for no effect and ±100 for the full control effect; nearly all actives have a fitted effect of over 60% in size
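Readout: CellTiter-Glo luminescence, 10 min after addition. Cells: KB-V1 MDR subline, 72 h at 37 degrees C with compound. Analysis: corrected, normalized data fitted to concentration-effect curves.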
TSG101-PTAP inh: blocks PTAP/TSG101 interaction to inhibit HIV-1 budding; Q99816; Fluorescence polarization, FITC-PTAP peptide / Tsg101 binding; Potency, µM (series often up to 115 µM), without a hit: top-dose activity change, negative = inhibition, usual class: inhibitors; 340,000 tested, under 10 active; AID 493005; active = well fitted inhibition curve with a large enough effect in the main read-out, with a control signal flat, not every such curve was filed as active; inconclusive = small, poorly fitted or top-dose-only effect, or effect the other way, or a change in a side signal; inactive = no such curve, though single readings can be large or run the other way; also: % of control where 0% means no effect
Target sequence (Q99816 whole entry, looked up): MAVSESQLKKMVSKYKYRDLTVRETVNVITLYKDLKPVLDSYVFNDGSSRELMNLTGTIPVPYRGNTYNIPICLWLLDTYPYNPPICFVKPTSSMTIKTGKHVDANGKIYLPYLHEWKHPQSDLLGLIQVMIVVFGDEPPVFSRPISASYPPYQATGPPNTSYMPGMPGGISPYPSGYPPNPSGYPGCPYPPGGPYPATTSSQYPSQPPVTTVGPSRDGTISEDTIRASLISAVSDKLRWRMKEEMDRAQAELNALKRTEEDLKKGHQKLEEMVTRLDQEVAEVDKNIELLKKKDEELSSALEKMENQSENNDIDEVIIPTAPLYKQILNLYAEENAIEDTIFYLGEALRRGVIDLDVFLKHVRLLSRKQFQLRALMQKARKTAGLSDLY
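Compounds were pin-transferred onto Tsg101 binding domain (10 uM final) in HEPES pH 7.5 buffer, then FITC-PTAP peptide was added at 50 nM final. After 20 min at RT, polarization reported peptide displacement across a qHTS concentration series.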
MCF10A rereplic: DNA re-replication induction in MCF 10a cells; 2.9% of 350,000 active; MCF 10A DNA re-replication, Hoechst nuclear intensity, 48 h; Potency, µM (top dose mostly 46.1 µM), without a hit: at the highest dose activity, positive = re-replication, hits mostly activators; also: % of control where 0% means no effect; nearly all actives have a fitted effect of over 50% in size
PINK1 modulator: modulators of PINK1 expression; Potency, µM (series often up to 76.6 µM), inactives show at the top dose activation (PINK1 increase), most hits filed as activators; 0.2% of 410,000 active; PINK1 immunofluorescence, high-content cytometry, 24 h; active = well fitted activation curve with a large enough effect; inconclusive = small, poorly fitted or top-dose-only effect; cell line not stated here; also: % of control where 0% means no effect; nearly all actives have a fitted effect of over 65% in size
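Stable cell line treated 24 h with compounds at 5 concentrations (CCCP controls), then fixed and immunostained for PINK1 plus nuclear and cell stains; PINK1 immunofluorescence quantified by laser-scanning microplate cytometry.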
KB-3-1 tox: kills parental KB-3-1 adenocarcinoma cells. AID 1347075. 1.4% of 400,000 active. Potency, µM (titrated, usually from 46.1 µM), usual class: cytotoxic. KB-3-1 viability, CellTiter-Glo ATP luminescence, 72 h; also: % is scaled to controls: 0 for no effect and ±100 for the full control effect; nearly all actives have a fitted effect of over 60% in size
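Cells are dispensed, compounds pinned in, plates held at 37 °C for 72 h, then CellTiter-Glo is added and luminescence read after 10 minutes. Cell line: parental KB-3-1 in phenol-red-free DMEM, 10% FBS.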
An asterisk follows results filed as active; i = inactive; ? = inconclusive; . = not tested or not shown. Unless noted, calls follow the shape of the dose curve; as a rule, active = well fitted curve in the direction sought with a large enough effect; inconclusive = small, poorly fitted or top-dose-only effect, or another doubt; inactive = no such curve, though single readings can be large; an effect the other way counts as inactive or inconclusive. Potency is read from the fitted curve at half-maximal effect.

SMILES | SW480 rerep | KB-V1 MDR tox | TSG101-PTAP inh | MCF10A rereplic | PINK1 modulator | KB-3-1 tox
CC(C)c1nnc(NC(=O)c2nc(S(=O)(=O)Cc3ccccc3)ncc2Cl)s1 | ? | ? | 2% | ? | -1% | ?
CN(CC(=O)NCc1cccs1)S(=O)(=O)c1cccc2nsnc12 | -1% | 21µM* | -3% | -2% | -2% | i
CCC(=O)Nc1nc(CC(=O)Nc2ccccc2OC)cs1 | -4% | i | -3% | -1% | -2% | i
COc1ccc(Cn2cc(CN3CCc4onc(-c5ccc(Br)cc5)c4C3=O)nn2)cc1 | . | 21µM* | . | . | . | ?
C(=Cc1c[nH]c2ccccc12)c1ccc2ccccc2n1 | ? | i | 8% | 0.92µM* | ? | i
O=C(NC1CCCC(C(F)(F)F)C1)c1ccc([N+](=O)[O-])o1 (centres undefined) | 32% | ? | -3% | 6.5µM* | -1% | ?
CCc1ccc(S(=O)(=O)Nc2ccc(-c3nc4cccnc4s3)cc2)s1 | 19% | i | 2% | ? | 9% | i
Cc1cccc(Cn2cc(C(=O)c3ccccc3)c(=O)c3cc4c(cc32)OCO4)c1 | . | i | . | . | -2% | i
COC(=O)c1ccccc1NC(=O)c1ccc2nc(Cc3ccccc3)oc2c1 | . | i | . | . | 3% | i
COC(=O)c1c(OCc2ccccn2)cc(=O)n2c1CCN(Cc1cccc(C(F)(F)F)c1)CC2 | . | . | . | . | 1% | .
CCOc1ccc(C(=O)NCCc2sc(-c3ccc(OC)c(OC)c3)nc2C)cc1 | . | ? | . | . | ? | i
CCOc1ccc(NC(=O)CC(c2ccccc2)c2ccc(F)cc2)cc1 (centres undefined) | -19% | 18µM* | 0% | -1% | 24% | i
N#CC1=C(N)C(C#N)(C#N)[C@H](c2ccoc2)[C@H]2CN(Cc3ccccc3)CC=C12 | 16µM* | ? | -10% | 7.3µM* | ? | 5.2µM*
COC(=O)c1c(C)[nH]c(-c2csc(N)n2)c1C | 15µM* | i | -3% | ? | 0% | ?
COc1ccccc1-c1noc(CSc2nnc(Cc3ccccc3)n2-c2ccc(C)c(C)c2)n1 | . | i | . | . | -1% | i
O=C(Nc1cccc(O)c1)c1cc2nc(-c3ccc(Br)cc3)cc(C(F)(F)F)n2n1 | . | i | . | . | 6% | i
CC(OC(=O)c1ccc(F)cc1)C(=O)Nc1nc(-c2cccc([N+](=O)[O-])c2)cs1 (centres undefined) | -106% | 21µM* | -1% | -5% | ? | i
CC1CC(OC(=O)C(O)c2ccccc2)CC(C)(C)C1 (centres undefined) | -5% | . | . | 7% | . | .
CCc1cccc(CC)c1NC(=O)c1cc(S(=O)(=O)N2CCc3ccccc32)cn1C | . | . | . | . | 4% | .
CC(C)COCC(CN(Cc1ccccc1)c1ccccc1)N1CCCC1 (centres undefined) | 1% | 18µM* | -2% | 1% | 11% | i
CCN(CC)S(=O)(=O)c1ccc(Cl)c(C(=O)Nc2ccc(Cl)cc2[N+](=O)[O-])c1 | 1% | 4.1µM* | -5% | ? | 8% | i
Cc1ccc(S(=O)(=O)N2CCCOC2CNC(=O)C(=O)NCCC2=CCCCC2)cc1 (centres undefined) | 4% | 2.9µM* | -3% | 8% | 1% | ?
C/C(=N/NC(=O)C1CCN(S(=O)(=O)c2ccc(C)cc2)CC1)c1cccc([N+](=O)[O-])c1 | -2% | 23µM* | 0% | 4% | 6% | i
COc1cccc(CNC(=O)C2CCN(S(=O)(=O)c3ccc(C)cc3)CC2)c1 | -58% | i | -2% | -1% | -2% | i
CCc1ccccc1NC(=O)C(CC)Oc1ccccc1-c1nnc(-c2ccccc2)o1 (centres undefined) | . | ? | . | . | 6% | 15µM*
Cc1oc(-c2ccc(Cl)cc2)nc1CN1CCCC(C(=O)NCCc2ccccc2)C1 (centres undefined) | . | ? | . | . | 0% | ?
CC1CCc2nc(NC(=O)CN3CCN(Cc4ccc5c(c4)OCO5)CC3)sc2C1 (centres undefined) | 2% | i | -4% | 13µM* | -1% | ?
